The panel holds about 83,000 compounds, 20% with a hit somewhere; the sample as a whole holds those more often.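 Method: cells in 96-well plates; compound added at one concentration; 48 h incubation; percent growth measured; values under 10 scored active.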 The source made the active and inactive calls.
Tested on: PC-3 prostate
Assay: NCI-60 one-dose screen, 48 h (100 = growth as untreated, 0 = no growth, -100 = all killed)
Conditions: 10 µM unless noted

SMILES | growth
CCCn1nc(-c2ccccc2)c2c(-c3ccccc3)onc2c1=O | 73% (inactive)
Cc1cc(N(CCCNc2ccnc3cc(Cl)ccc23)Cc2ccccn2)nc(N2CCCC2)n1 | 50.5% (inactive)
C=C(C)[C@@H]1CC[C@]2(CN)CC[C@]3(C)[C@H](CC[C@@H]4[C@@]5(C)CCC(N)[C@@](C)(CO)[C@@H]5CC[C@]43C)[C@@H]12 (stereo not given in full) | 6.4% (active)
COc1ccc(-n2ncn(CCCCCCn3cnn(-c4ccc(OC)cc4)c3=O)c2=O)cc1 | 84.8% (inactive)
O=C(NC1CCOCC1)c1ccc2c(c1)CN(c1ncc(Cc3cccc(-n4cccn4)c3)s1)CC2 | 58.7% (inactive)
C=C(CNCCc1ccc(O)cc1)[C@@H]1CC[C@]2(COC3CCCCO3)CC[C@]3(C)[C@H](CC[C@@H]4[C@@]5(C)CCC(NCCO)C(C)(C)[C@@H]5CC[C@]43C)[C@@H]12 (stereo not given in full) | -92.6% (active)
Cc1c(C(=O)O[C@H]2[C@@H]3[C@H](C)CC[C@H]3[C@]3(C)O[C@@]2(C2CCCCC2)C[C@H]3OC(=O)CO)ccc2ccccc12 | 9.25% (active)
COc1ccc(Oc2nc(Nc3ccc(N4CCCCC4)nc3)ncc2NC(=O)c2cc(OC)cc(OC)c2)cc1 | 35.6% (inactive)
Cc1cc(N2CCCCC2)nc(N(CCNc2ccnc3cc(Cl)ccc23)Cc2ccccn2)n1 | 45.1% (inactive)
CCCCOc1ccc(NC(=O)n2nc(N=NN(C)C)c3ccc(Cl)cc32)cc1 | 88.5% (inactive)
O=C1NN(C(=O)c2ccc(O)cc2)C(c2ccccc2)=N/C1=C\c1cn(-c2ccccc2)nc1-c1ccccc1 | 104% (inactive)
COC(=O)/C(=C\c1ccc(OC)cc1)C(=O)N1c2ccccc2Sc2ccccc21 | 53% (inactive)
COc1ccc(Oc2nc(Nc3ccc(N4CCOCC4)nc3)ncc2NC(=O)c2cc(OC)cc(OC)c2)cc1 | 67.9% (inactive)
NC(=O)c1c(NC(=O)c2ccc(C(F)(F)F)cc2Cl)sc2c1CCC(=O)C2 | -68.8% (active)
O=C(NCCOCCOCCOCCNC(=O)c1cc2c(o1)C(=O)c1ccccc1C2=O)NC12CC3CC(CC(C3)C1)C2 | 12.1% (inactive)
COC(=O)c1ccc(CSc2nnc(-c3ccncc3)o2)cc1 | 87.5% (inactive)
CCCc1nc2ccccn2c1Nc1ccc(C(=O)NO)cc1 | 83% (inactive)
Fc1ccc(Nc2ccc3cc(OCCCN4CCOCC4)ccc3n2)cc1F | 45.2% (inactive)

SMILES | growth
C=C1c2c(C)nn(-c3ccc(S(N)(=O)=O)cc3)c2N(C)C23CC1C1(C)c4c(C)nn(-c5ccc(S(N)(=O)=O)cc5)c4N(C)C(C)(CC12)C3 (stereo not given) | 23.6% (inactive)
C=C1c2c(C)nn(-c3ccc(NC(C)=O)cc3)c2N(C)C23CC1C1(C)c4c(C)nn(-c5ccc(NC(C)=O)cc5)c4N(C)C(C)(CC12)C3 (stereo not given) | 22.7% (inactive)
C[C@@H]1CC[C@@H]2[C@@H]1[C@H](OC(=O)c1ccc3ccccc3c1)[C@]1(C3CCCCC3)C[C@@H](OC(=O)CO)[C@@]2(C)O1 | 22.2% (inactive)
CC(C)(C)c1ccc(C(=O)Nc2sc3c(c2C(N)=O)CCC(=O)C3)cc1 | -5.7% (active)
COc1ccc(/C=C(\C#N)n2nnc3cc(F)c(F)cc32)c(OC)c1OC | 57.9% (inactive)
C=C1c2c(C)nn(-c3ccc(O)cc3)c2N(C)C23C[C@@H]1C1(C)c4c(C)nn(-c5ccc(O)cc5)c4N(C)C(C)(C[C@H]12)C3 (stereo not given in full) | 12.8% (inactive)
CSc1ccc(Cl)c(C(=O)Nc2sccc2C(N)=O)c1 | 83.8% (inactive)
C=C1c2c(C)nn(-c3ccc(N)cc3)c2N(C)C23CC1C1(C)c4c(C)nn(-c5ccc(N)cc5)c4N(C)C(C)(CC12)C3 (stereo not given) | 53.1% (inactive)
CC(=O)Nc1ccc2c(c1)Cc1c(F)cccc1-2 | 88.4% (inactive)
C=C(C)[C@@H]1CC[C@]2(CNCCO)CC[C@]3(C)[C@H](CC[C@@H]4[C@@]5(C)CCC(N)[C@@](C)(CO)[C@@H]5CC[C@]43C)[C@@H]12 (stereo not given in full) | 20.1% (inactive)
Cc1cnc(Nc2ccc(OCCN3CCCC3)cc2)nc1NCc1ccco1 | 72% (inactive)
Cc1cc(N(CCCNc2ccnc3cc(Cl)ccc23)Cc2ccccn2)nc(N2CCOCC2)n1 | 74% (inactive)
C=C(CNCCc1ccc(O)cc1)[C@@H]1CC[C@]2(COC3CCCCO3)CC[C@]3(C)[C@H](CC[C@@H]4[C@@]5(C)CCC(N)C(C)(C)[C@@H]5CC[C@]43C)[C@@H]12 (stereo not given in full) | -91% (active)
Clc1ccc2c(NCCCN3CCN(c4nc(-n5ccnc5)nc5ccccc45)CC3)ccnc2c1 | 78.4% (inactive)
Cn1c(NCCc2ccc(O)c(O)c2)nc2c1c(=O)n(Cc1ccc(Cl)cc1)c(=O)n2C | 60% (inactive)
CCN(CC)N=Nc1nn(C(=O)Nc2ccc(Cc3ccccc3)cc2)c2ccc(Cl)cc12 | 69.6% (inactive)
COC(=O)c1ccc2oc(NC(=O)c3ccc(N4CCOCC4)c([N+](=O)[O-])c3)nc2c1 | 89.5% (inactive)
